FUS yeast rescue: suppressors of FUS proteinopathy in yeast; S. cerevisiae FUS-expressing, growth rescue, OD600, 24 h; Potency, µM (top dose mostly 76.6 µM), usual class: activators; 390,000 tested, 0.24% active;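 further: plate controls were DMSO vehicle for no effect and reference control for full effect; nearly all actives have a fitted effect of over 55% in size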
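Restored growth of FUS-toxic S. cerevisiae, read as 600 nm absorbance after 24 h at 30C in galactose medium (starting OD 0.005). Controls CP55940 and DMSO.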
Mito fusion yeast: mitochondrial division inhibition or fusion activation; 320,000 tested, 0.23% active; Potency, µM (series often up to 46.1 µM), for the others: at the highest dose growth rescue (activation), hits mostly activators; S. cerevisiae fusion-defective mutant growth rescue, CellTiterGlo 48 h; further: % of control where 0% means no effect; nearly all actives have a fitted effect of over 45% in size
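Temperature-sensitive fusion-defective S. cerevisiae (e.g. fzo1-1, mgm1-5) were grown with compound in YPEG medium (3% ethanol, 3% glycerol) for 48 hours at 37C. Growth rescue was measured as viability by CellTiterGlo luminescence after 10 minutes at ambient.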
TDP-43 yeast inh: TDP-43 toxicity inhibition in yeast; Potency, µM (highest dose often 46.1 µM), for the others: at the highest dose growth rescue (activation), actives largely listed as activators; TDP-43 expressing yeast growth rescue, BacTiter-Glo, 24 h; 410,000 tested, 1.8% active; further: % of control where 0% means no effect; nearly all actives have a fitted effect of over 50% in size
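Yeast expressing TDP-43 (pregrown in raffinose, seeded at OD600=0.02 in galactose medium) exposed to compounds 24 hr at 30 deg C. Growth read by BacTiter-Glo luminescence; rescue of toxicity appears as increased signal.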
aSyn rescue: inhibitors of alpha-synuclein toxicity in yeast. Yeast expressing alpha-synuclein, growth rescue, BacTiter-Glo, 24 h. Potency, µM (doses to about 46.1 µM), without a hit: at the highest dose growth rescue (activation), most hits filed as activators. 370,000 tested, 0.14% active; further: % of control where 0% means no effect; nearly all actives have a fitted effect of over 65% in size
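Rescue of yeast growth: cells expressing toxic alpha-synuclein, induced in galactose at OD600 0.02, incubated with compound 24 h at 30 C. ATP luminescence quantified growth; inhibitors of toxicity appear as activators.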
Abeta rescue: compounds reversing amyloid beta toxicity in yeast | yeast expressing A-beta42, growth rescue, OD600, 48 h; response scale: 0% DMSO, 100% iron-clioquinol control | 410,000 tested, 0.063% active | Potency, µM (top dose mostly 46.1 µM), actives largely listed as activators; further: nearly all actives have a fitted effect of over 55% in size
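Growth rescue measured by 600 nm absorbance after 48 h yeast culture at 30 C with compound. Values normalized between DMSO and an equimolar ferric chloride plus clioquinol control.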
* marks the source's active call; other numbers are inactive results; i = inactive; ? = inconclusive; nt = not tested or not shown; [ ] = remark or other dose. Hits are enriched below; roughly 2.2% of the tested compounds scored in any of these assays. The call rests on the fitted dose curve; in most records, active means well fitted curve in the direction sought with a large enough effect; inconclusive means small, poorly fitted or top-dose-only effect, or another doubt; inactive means no such curve, though single readings can be large; an effect the other way counts as inactive or inconclusive. Potency means the concentration at half of the fitted maximal effect.

SMILES | FUS yeast rescue | Mito fusion yeast | TDP-43 yeast inh | aSyn rescue | Abeta rescue
N/C(=N\OC(=O)CCC1CCCC1)c1ccc([N+](=O)[O-])cc1 | i | -5.1% | 20µM* | -17.6% | i
O=C(COC(=O)CNC(=O)C1CCCCC1)NC1CCCC1 | nt | nt | nt | -1.9% | nt
O=C(Sc1nnc(-c2ccccc2)o1)N1c2ccccc2Sc2ccccc21 | i | 3.8% | 11.2µM* | -14.6% | ?
CCN(C(=O)c1cccc2c1-c1ccccc1C2=O)c1ccccc1 | i | nt | nt | nt | nt
Nn1c(SCC(=O)Nc2cccc3ccccc23)nnc1-c1cc(-c2ccccc2)n[nH]1 | i | nt | nt | nt | nt
O=C(Nc1cccc2cccnc12)c1ccccc1Cl | i | nt | 4.9% | -1.7% | i
COc1ccc(C(=O)NNC(=S)NC(=O)/C=C/c2cccs2)cc1 | i | -1.3% | ? | 7.08µM* | 8.91µM*
CCOC(=O)c1nnn(-c2nc(OC)nc(N3CCCCC3)n2)c1-c1ccccc1 | nt | 6.4% | nt | nt | nt
O=c1c2ccccc2[nH]c(=S)n1Cc1ccc2c(c1)OCO2 | i | 6.6% | 5.8% | 8.5% | i
COc1ccc(N2CCN(C(=O)c3ccc(COc4ccc([N+](=O)[O-])cc4)o3)CC2)cc1 | nt | 15.2% | 11.2µM* | 3.9% | i
Clc1ccc(-c2nc3ccc(Br)cn3c2Cc2cccc(Cl)c2)cc1 | i | nt | 31.6µM* | 2.5% | i
CC1CCCN(CCOCCOc2ccc(Cl)cc2Br)C1 (stereo not given) | 7.08µM* | 9.9% | -19.7% | 0.4% | i
O=C(CC(=O)c1cc(Cl)ccc1O)c1ccccc1 | i | 14.1% | 10µM* | ? | i
Cc1nc2ccc(S(=O)(=O)NCC(=O)NCc3cccs3)cc2s1 | i | nt | nt | nt | nt
O=C1CC(=O)Nc2cc(S(=O)(=O)N3CCOc4ccccc43)ccc2N1 | i | 1.5% | -0.9% | 16.4% | i
CCC(C)(C)n1nnnc1C(c1cc2ccc(OC)cc2[nH]c1=O)N1CCCCC1 (stereo not given) | i | 1.1% | -14.8% | 4.3% | i
O=C(C[n+]1cccc(Br)c1)c1cccs1 | i | -0.6% | -12.3% | -2.1% | i
CCOc1ccccc1C(=O)OCC(=O)Nc1nnc(-c2ccccc2)o1 | i | -6.6% | 22.4µM* | ? | ?
O=C(/C=C/c1ccc(Cl)cc1)N1CCN(c2c(Cl)cccc2[N+](=O)[O-])CC1 | i | ? | 11.2µM* | 20.4% | i
O=C(Nc1cccc(C(F)(F)F)c1)Nc1ccon1 | i | -2.5% | 20µM* | -11.1% | i
CC1(C(=O)NC(=S)N(CCC#N)c2ccccc2)CC1(Cl)Cl (stereo not given) | i | -2.8% | 11.4% | -1.8% | i
COC(=O)c1ccc(CN2C(=O)c3ccccc3C2=O)cc1 | i | 5.0% | ? | ? | i
Cc1ccc(C)c(NC(=O)C(OC(=O)c2cnc(C)cn2)c2ccccc2)c1 (stereo not given) | i | 3.2% | 22.8% | 4.1% | i
CCn1nccc1C(=O)Nc1cc(Cl)cc(Cl)c1 | i | -0.5% | 20µM* | 2.5% | i
CCCn1c(NC(=O)C2CCN(C(=O)c3ccccc3C)CC2)nc2ccccc21 | i | -5.6% | ? | 1.0% | i
SMILES | FUS yeast rescue | Mito fusion yeast | TDP-43 yeast inh | aSyn rescue | Abeta rescue
O=C(Nc1ccc(F)c(Cl)c1)C1Cc2c(-c3ccc(Cl)cc3)ccnc2O1 (stereo not given) | ? | nt | 35.5µM* | ? | i
COc1ccc(OCC(=O)N2CCC(c3nc4ccccc4s3)CC2)cc1 | i | nt | ? | nt | i
Cc1ccccc1COC[C@H](CC(C)C)N1CCN(C(=O)c2cccc(C(F)(F)F)c2)CCC1=O | ? | 14.2% | 10.7% | 27.2% | i
CN(C)c1ccc(/C=C/c2c(F)cnc3ccccc23)cc1 | nt | nt | nt | 1.4% | nt
COc1ccc([C@@H]2[C@@H]3C(=O)N(C(C)(C)C)C(=O)[C@@H]3[C@]3(Cc4ccccc4)C(=O)N(c4ccc(Br)cc4)C(=O)N23)cc1 | i | 1.4% | -13.6% | -0.9% | i
CC(=O)c1cccc(NC(=O)CCc2c(C)nc3c(c(C)nn3-c3ccccc3)c2C)c1 | i | nt | 6.31µM* | nt | i
N#Cc1nc(/C=C/c2ccc(F)cc2)oc1N1CCCCCC1 | i | nt | 11.2µM* | nt | i
Cc1cccc(NCN2C(=O)C3C4C=CC(C4)C3C2=O)c1 (stereo not given) | i | -0.1% | 11.2µM* | 0.4% | i
O=C(NC1CC1)C1=NOC(CNc2ncc(C(F)(F)F)cc2Cl)C1 (stereo not given) | i | -1.9% | 9.1% | -2.8% | i
COc1ccc(/C=C/C(=O)NC(=S)NNC(=O)c2ccco2)cc1 | i | -6.9% | ? | 24.4% | 7.08µM*
O=C1C=C(NC2=CC3OC(c4ccccc4)OCC3OC2=O)CCC1 (stereo not given) | nt | -1.2% | 12.6µM* | 17.8µM* | i
O=C(NC1CCCCN(Cc2ccc(Cl)cc2)C1=O)c1cccc(F)c1 (stereo not given) | i | nt | nt | nt | nt
CC(C)(C)c1ccc(Oc2ccc(N)cn2)cc1 | i | 5.9% | 20µM* | 28.1% | ?
C=CCn1c(SCC(=O)C(C)(C)C)nnc1-c1ccc(Cl)cc1 | i | nt | nt | nt | nt
N#Cc1ncc(-c2ccc3c(c2)OCCOCCOCCOCCOCCO3)nc1C#N | i | 20µM* | 11.9% | 4.5% | i
CC1(C)O[C@@H]2C[C@H]3[C@@H]4CCC5=CC(=O)C=C[C@]5(C)[C@@]4(F)[C@@H](O)C[C@]3(C)[C@]2(C(=O)CO)O1 | i | 12.6µM* | ? | 3.9% | i
Cc1cccc(Cn2c(-c3cccc(Br)c3)nc3ccccc32)c1 | i | nt | 14.1µM* | nt | i
C[C@H]1CCCCO[C@@H](CN(C)S(=O)(=O)c2ccc(Cl)cc2)[C@@H](C)CN([C@@H](C)CO)C(=O)c2cc(NS(=O)(=O)c3ccccc3)ccc2O1 | i | nt | 0.0% | -0.9% | i
O=C1C(N2CCOCC2)=C(n2nnc3ccccc32)C(=O)c2ccccc21 | i | -15.2% | 22.4µM* | -36.0% | i
CC(C)(C)c1ccc(S(=O)(=O)Nc2ccc(C(O)(C(F)(F)F)C(F)(F)F)cc2)cc1 | ? | nt | 35.5µM* | -25.0% | ?
CCc1ccc(NC(=O)c2cnn(-c3ccccc3)c2-n2cccc2)cc1 | i | nt | -6.3%[9.22 µM] | nt | i
CCN(CC)/[N+]([O-])=N/OCOC(=O)c1ccccc1OC(C)=O | nt | nt | nt | 8.9% | nt
Cc1cc(C)c(C#N)c(Sc2ccc(N)cc2)n1 | nt | ? | 16.1% | 9.5% | i
CN(C)c1ccc(/C=C/c2ccnc3ccccc23)c(N)c1 | nt | nt | nt | -5.2% | nt
FC(F)(F)c1nc(Sc2ncccc2C(F)(F)F)n[nH]1 | i | -9.9% | 12.6µM* | -11.7% | i
Cc1cc(C)cc(N=c2c([N+](=O)[O-])nn(-c3ccc4c(c3)OCCO4)n2O)c1 | i | 13.1% | 9.2% | -0.6% | i
O=C(Nc1cc(Cl)ccc1-n1cncn1)c1cc(F)c(F)c(F)c1F | i | ? | 22.4µM* | 0.6% | i
CSc1c(-c2ccccn2)c(N)nn1C(=O)C1CCC1 | i | -5.6% | 11.2µM* | -12.5% | i
